Source: PubChem BioAssay AID1863 (Southern Research Specialized Biocontainment Screening …, 2009)
In all, about 300,000 compounds went through this assay and about 480 (0.16%) were called active.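 How the source made its calls: active means inhibition over 29.93%, a cutoff 3 SD above the screen mean, later confirmed by dose response; inconclusive means inhibition over 29.93% but no dose response follow-up; inactive means inhibition at most 29.93% or unconfirmed.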 The list is a sample of the results. Measured potencies and affinities stand elsewhere.

Assay: PhoP-dependent GFP reporter repression – Salmonella Typhimurium, primary screen (AID 1863);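 further: 0% = low Mg2+ inducing control and 100% = high Mg2+ repressing control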
Details: S. Typhimurium PhoP-regulated promoter GFP reporter, 4 h; at 50 µM; active compounds read high

SMILES	inhibition
Nc1n[nH]c(N)c1N=Nc1ccccc1F	-3.09% (inactive)
CCC(=O)Nc1ccc(C(=O)CSc2nc(N)cc(N)n2)cc1	4.88% (inactive)
CS(=O)(=O)N1CCN(c2ccccc2NC(=O)c2cccnc2)CC1	-0.66% (inactive)
CC(C)CCNC(=O)c1c(CSc2ccccc2)noc1C(=O)NCc1ccccc1	-1.54% (inactive)
Cc1cc(-c2nnc(SCC(=O)Nc3ccc(F)cc3F)n2N)n[nH]1	-6.5% (inactive)
COc1ccc(S(=O)(=O)N2CCC(C(=O)Nc3c(F)cccc3F)CC2)cc1	14.7% (inactive)
Cn1c(=O)[nH]c(=O)c2c1nc(CN1CCN(c3ccc(F)cc3)CC1)n2CCCc1ccccc1	-9.74% (inactive)
CO[C@@]12[C@H](COC(N)=O)C3=C(C(=O)C(C)=C(N)C3=O)N1C[C@@H]1N[C@@H]12	17.4% (inactive)
COc1ccc(C(=O)N2CCN(c3ncccn3)CC2)cc1	6.73% (inactive)
COc1ccc(-n2c(SCc3cccnc3)nc3c(c2=O)SCC3)cc1OC	-5.3% (inactive)
Cc1ccccc1OCC(=O)NCC(=O)N/N=C/c1cccc([N+](=O)[O-])c1	-0.52% (inactive)
CCS(=O)(=O)Nc1c(C)n(C)n(-c2ccccc2)c1=O	-5.83% (inactive)
NS(=O)(=O)c1ccc(CNC(=O)c2cc(-c3cccnc3)nc3ccc(Br)cc23)cc1	-5.23% (inactive)
Cc1ccccc1N1CCN(C2CCCN(C(=O)c3ccccn3)C2)CC1 (configuration not stated)	-6.14% (inactive)
CCn1cc(C(=O)O)c(=O)c2cnc(N3CCN(C(=S)NC(=O)c4ccc(OC)cc4)CC3)nc21	1.6% (inactive)
CCn1cc(C(=O)O)c(=O)c2cc(F)c(N3CCN(S(=O)(=O)c4ccc(Br)cc4)CC3)cc21	3.63% (inactive)
CCn1cc(C(=O)O)c(=O)c2cc(F)c(N3CCN(C(=S)NC(=O)c4cc(OC)cc(OC)c4)CC3)cc21	23.2% (inactive)
Cc1cccc(C(=O)NC(=S)N2CCN(C(=S)NC(=O)c3cccc(C)c3)CC2)c1	12.1% (inactive)
CCn1cc(C(=O)O)c(=O)c2cc(F)c(N3CCN(S(=O)(=O)c4ccc(NC(=O)OC)cc4)CC3)cc21	-9.02% (inactive)
CCn1cc(S(=O)(=O)c2ccc(OC)cc2)c(=O)c2cc(F)c(N3CCN(C)CC3)cc21	-6.69% (inactive)
C=CCCCCCCCCC(=O)N1CCN(c2cc3c(cc2F)c(=O)c(C(=O)O)cn3CC)CC1	11.3% (inactive)
CCc1sc(C(=O)Nc2cccnc2)cc1Br	-5.61% (inactive)
COc1ccc2[nH]cc(CCNC(=O)c3ccc4ccccc4n3)c2c1	-0.1% (inactive)

SMILES	inhibition
CCC(=O)N1CCc2cc(Br)cc(S(=O)(=O)N3CCC(C(=O)NC(C)C)CC3)c21	3.79% (inactive)
CNc1cc(CSC)nc(SCc2ccc(Cl)c(Cl)c2)n1	-2.03% (inactive)
O=C(c1ccc2ncsc2c1)N1CCCCC1	0.96% (inactive)
O=C(O)CCSc1nc2ccccc2n1Cc1ccccc1	-0.57% (inactive)
NC(=O)CN(c1ccc([N+](=O)[O-])cc1)S(=O)(=O)c1ccccc1	10% (inactive)
CN(C)C(=O)/C(C#N)=C\c1cc(Br)c(Sc2ccc(Cl)cc2)o1	2.32% (inactive)
Cc1nc2c(C)cccn2c(=O)c1NC(=O)c1ccco1	6.47% (inactive)
CCNC(=O)CN1C(=O)NC2(CCOc3ccccc32)C1=O (configuration not stated)	-2.64% (inactive)
CCn1cc(C(=O)NCc2cccc(F)c2)c(=O)c2cc(F)c(N3CCN(C(=O)c4ccco4)CC3)cc21	12.3% (inactive)
CCn1cc(C(=O)O)c(=O)c2cnc(N3CCN(C(=S)NC(=O)c4ccc(Cl)cc4)CC3)nc21	30.7% (inactive)
CCn1cc(C(=O)N/N=C(/C)c2ccc(F)cc2)c(=O)c2cc(F)c(N3CCCC3)cc21	-8.17% (inactive)
CCn1cc(C(=O)O)c(=O)c2cnc(N3CCN(C(=S)NC(=O)c4ccccc4)CC3)nc21	18.2% (inactive)
Cc1c(Cl)cccc1NC(=S)N1CCOCC1	-2.07% (inactive)
O=C(Nc1c2c(nn1-c1cccc(Cl)c1)CS(=O)(=O)C2)C1CC1	-4.19% (inactive)
CCNC(=S)Nc1ccc(-c2nc3ccccc3[nH]2)cc1	-10.4% (inactive)
COc1ccc(NC(=O)c2cn3c(nc4ccccc43)c(C#N)c2C)cc1	-3.66% (inactive)
CC1CCN(S(=O)(=O)c2ccc3c(c2)c(=O)c(C(=O)N2CCOCC2)cn3C)CC1	-0.29% (inactive)
Cc1c(CC(=O)N[C@@H](C)C(=O)O)c(=O)oc2c(C)c3occ(-c4ccccc4)c3cc12	9.42% (inactive)
C=CCN(Cc1nc(-c2ccccc2)no1)C(=O)c1ccc2c(c1)OCO2	1.88% (inactive)
O=[N+]([O-])c1ccc(/C=N/NC(=S)Nc2ccccc2)o1	18.4% (inactive)
O=C(/C=C/c1cccc([N+](=O)[O-])c1)NCCSCc1cccc(Cl)c1	-1.04% (inactive)
CCn1cc(C(=O)O)c(=O)c2cnc(N3CCN(C(=S)NC(=O)c4ccc(F)c(F)c4)CC3)nc21	7.64% (inactive)
CCCCCCCCCC(=O)N1CCN(c2cc3c(cc2F)c(=O)c(C(=O)O)cn3CC)CC1	6.32% (inactive)

SMILES	inhibition
CCOC(=O)c1sc(N)c(C#N)c1CSc1nnc(C2CC2)n1N	0.84% (inactive)
COc1cccc2c1OC[C@@H](CO)[C@H]2N(C)C(=O)Nc1ccc(Cl)cc1	-5.57% (inactive)
CO[C@@]1(NC(=O)CSCC#N)C(=O)N2C(C(=O)O)=C(CSc3nnnn3C)CS[C@@H]21	2.92% (inactive)
Cn1nnnc1SCC1=C(C(=O)O)N2C(=O)C(NC(=O)C3CC3c3ccccc3)C2SC1 (configuration not stated)	5.81% (inactive)
COC(=O)C(C)Oc1cc(OC(C)C(=O)OC)c2c(-c3ccccc3)cc(=O)oc2c1 (configuration not stated)	-1.83% (inactive)
c1ccc(-c2ccccn2)nc1	1.51% (inactive)
c1ccc(-c2ccc(-c3ccccn3)nn2)nc1	17.9% (inactive)
C[C@H](NC(=O)C1CC(=O)N(c2ccc3c(c2)OCCO3)C1)C(=O)NC1CCCC1 (some centres not stated)	-3.6% (inactive)
CCN(CC)C(=O)COc1ccc(N(C)S(=O)(=O)c2ccc(NC(C)=O)cc2)cc1	-5.37% (inactive)
COc1cc(Nc2ncnc(N)n2)cc(OC)c1OC	-3.05% (inactive)
COc1cc(-c2nc(N)n[nH]2)cc(OC)c1OC	-10.2% (inactive)
COc1cccc(OCCNc2cc(Cl)ccc2[N+](=O)[O-])c1	6.62% (inactive)
Cc1ccc(NC(=O)C2(C)Cc3ccccc3C(=O)O2)cc1 (configuration not stated)	-8.33% (inactive)
CC1CCN(CC(=O)Nc2cccc(C(=O)Nc3cccc(C(F)(F)F)c3)c2)CC1	0.24% (inactive)
O=C(CNC(=O)c1ccccc1)Nc1cccc(C(F)(F)F)c1	-8.93% (inactive)
O=C1CCN(N=Nc2cccc(Cl)c2)N1	-4.47% (inactive)
COc1ccc(N2CCN(C(=O)CN(C3CCCCC3)S(C)(=O)=O)CC2)cc1	-3.93% (inactive)
O=S(=O)(NCc1ccccc1)NCc1ccccc1F	-1.32% (inactive)
O=C(O)c1ccc(CNCc2ccccc2F)cc1	0.78% (inactive)
Cc1csc(C(=O)O)c1NC(=O)c1c(Cl)cccc1Cl	-3.3% (inactive)
CCOC(=O)c1cn(CC)c2cc3c(cc2c1=O)OCO3	7.75% (inactive)
CCn1ccc(=O)c2cc3c(cc21)OCO3	2.11% (inactive)
CCn1nc(C(=O)N2CCN(Cc3ccc4c(c3)OCO4)CC2)c2ccccc2c1=O	-2.79% (inactive)

SMILES	inhibition
CCn1cc(C(=O)N[C@H](C(=O)O)C(C)C)c(=O)c2cc3c(cc21)OCO3	25.9% (inactive)
Cn1c(SCC(=O)NC2CCCCC2)nnc1-c1cc2cc(Cl)ccc2o1	5.87% (inactive)
CCC(=O)NC(c1cccs1)c1ccc2cccnc2c1O (configuration not stated)	27% (inactive)
CC(C)CC(=O)NC(c1cccs1)c1ccc2cccnc2c1O (configuration not stated)	9.48% (inactive)
O=C1OCc2cc(NC(=O)C3CCCO3)ccc21 (configuration not stated)	13.1% (inactive)
COc1ccc(Cc2nc3ccc(C(=O)N4CCC[C@H]4CO)cc3o2)cc1	-5.77% (inactive)
Cc1ccc(C)c2c1[nH]c1ccccc12	-11.2% (inactive)
Cc1cc2[nH]c3ccccc3c2c(C)n1	17.6% (inactive)
COc1ccc2[nH]c3c(=S)nc[nH]c3c2c1	11.1% (inactive)
COc1ccc2[nH]c3c(Cl)ncnc3c2c1	2% (inactive)
Cc1ccc(C2(c3noc(CN(C)Cc4ccccn4)n3)CCCC2)cc1	1.51% (inactive)
O=C(O)Cn1c(O)c(C2=c3ccccc3=NC2=O)sc1=O	3.25% (inactive)
COc1cccc(N/C(N)=N/c2nc(C(F)(F)F)cc(C(F)(F)F)n2)c1	-1.8% (inactive)
O=S1(=O)N=C(N/N=C/c2ccco2)c2ccccc21	11.7% (inactive)
O=S1(=O)N=C(N/N=C/c2cccs2)c2ccccc21	0.95% (inactive)
S=c1[nH]c2ccccc2n2c(=S)[nH]nc12	4.88% (inactive)
O=c1[nH]c2ccccc2n2cnnc12	3.8% (inactive)
C=CCn1c(SCC(=O)OCC)nc2cc(C(=O)NCc3ccco3)ccc2c1=O	-4.98% (inactive)
CCCn1nc(C(=O)OCC(=O)Nc2cccc(S(N)(=O)=O)c2)c2ccccc2c1=O	-1.14% (inactive)
Nc1[nH]nc2nc3ccccc3cc12	0.6% (inactive)
Nc1c2ccccc2nc2ccccc12	20.8% (inactive)
Nc1nc(-c2cccnc2)nn1C(=O)c1ccccc1Cl	0.52% (inactive)
COc1ccc(-c2csc(NC(=O)COC(=O)c3ccco3)n2)cc1	5.57% (inactive)
